Bioassay records as filed in PubChem BioAssay.
Lassa entry: blocks Lassa virus binding or cell entry; Lassa virus pseudotyped entry inhibition, cell-based qHTS; Potency, µM (series often up to 49.2 µM), most hits filed as inhibitors; actives 4.1% (n = 18,000)
Marburg entry: blocks Marburg virus binding or cell entry. Marburg virus pseudotype entry/binding inhibition, cell-based. Potency, µM (doses to about 49.2 µM), most hits filed as inhibitors. actives 6.5% (n = 18,000). AID 720532
Each line names hits and unclear results; the compound was inactive in the other large screens; ! = a repeat was not active. Only some compounds are listed: those with a hit (about 7.1% of all), similar ones and a draw of the others. Calls follow the shape of the full dose curve; tested in HEK293 cells.

CC(C)C[C@H]1COc2c(Cl)cccc2S(=O)(=O)N1	none
COc1cc2c(N3CCN(C(=O)Nc4ccc(OC(C)C)cc4)CC3)ncnc2cc1OCCCN1CCCCC1	Lassa entry inconclusive, Marburg entry 8.91µM
O=C1C(SCCO)=C(SCCO)C(=O)c2ccccc21	Lassa entry 8.9µM, Marburg entry 3.5µM
C1CCN2CC3CC(CN4CCCC[C@@H]34)C2C1 (some centres undefined)	none
CCCCOc1ccc(OCCCN2CCOCC2)cc1	none
Clc1ccccc1CN1CCc2sccc2C1	none (no result: Lassa entry)
CCC[C@H]1CN(c2ccccc2)C(=O)[C@H]1CC(=O)NC	none
CC(=O)N1CCN(Cc2cc(=O)oc3ccc4ccccc4c23)CC1	none
OCc1ccccc1O[C@@H]1O[C@H](CO)[C@@H](O)[C@H](O)[C@H]1O	none
NCCCCCc1cnc[nH]1	none
CCCCCCCCOC(=O)c1ccccc1C(=O)OCCCCCCCC	none
CN1C2CCC1CC(OC(c1ccccc1)c1ccccc1N)C2 (centres undefined)	Marburg entry 17.8µM
COc1ccc(N2C=C3C(=O)C(C)(OC(=O)C4CCCC4)C(=O)C=C3C=C2c2ccsc2)cc1 (centres undefined)	none
CCCCCCN1C[C@@H](n2cc(C3CC3)nn2)[C@H](O)C[C@H]1c1ccc(OC)cc1	none (no result: Lassa entry)
COC(=O)C1(O)CC2OC1(C)n1c3ccccc3c3c4c(c5c6ccccc6n2c5c31)C(=O)NC4 (centres undefined)	Lassa entry inconclusive, Marburg entry 4µM
CCOC(=O)/C=C1\CC(C(=O)OCC)Oc2c(OC)cccc21 (centres undefined)	none
COC(=O)Nc1nc2ccc(Oc3cccc(NC(=O)Nc4cc(C(F)(F)F)ccc4F)c3)cc2[nH]1	Marburg entry inconclusive
c1nc(NCCN2CCOCC2)c2cc(-c3ccc4c(c3)OCO4)ccc2n1	none
CC(C)=CCC[C@](C)(O[C@@H]1O[C@H](CO)[C@@H](O)[C@H](O)[C@H]1O)[C@H]1CC[C@]2(C)[C@@H]1[C@H](O)C[C@@H]1[C@@]3(C)CC[C@H](O[C@@H]4O[C@H](CO)[C@@H](O)[C@H](O)[C@H]4O[C@@H]4O[C@H](CO)[C@@H](O)[C@H](O)[C@H]4O)C(C)(C)[C@@H]3[C@@H](O)C[C@]12C	Marburg entry inconclusive
CC(C(=O)O)c1ccc(/C=C2\CCCCC2=O)cc1 (centres undefined)	none
COc1ccccc1CNc1ncncc1-c1ccc(N(C)C)cc1	none
O=C1OC(c2ccc(O)cc2)(c2ccc(O)cc2)c2ccccc21	none
CCN(CC)CCOCCOC(=O)C1(c2ccccc2)CCCC1	Marburg entry 7.1µM!
CC(C)C[C@H](NC(=O)[C@@H](O)[C@H](N)Cc1ccccc1)C(=O)O	Lassa entry inconclusive
CCCCCCCCCCCCCCCCOCC(COP(=O)([O-])OCC[N+](C)(C)C)OC (centres undefined)	none
O=C1CC2(CCCC2)CC(=O)N1CCNCC1COc2ccccc2O1 (centres undefined)	Marburg entry inconclusive
CC1=C(O)C(=O)[C@H]2O[C@@H]2C1=O	Lassa entry 11µM
CCCNC(=O)OC[C@H]1O[C@H](CCON=Cc2ccc(C(=O)N3[C@H](C(=O)OC)CC[C@H](C)[C@@H]3c3ccc(C)cc3)cc2)C=C[C@H]1Oc1ccc(OC)cc1	none (no result: Lassa entry)
CCN(CC)CCOCCOC(=O)C(CC)(CC)c1ccccc1	Lassa entry inconclusive, Marburg entry 22µM
O=C(/C=C/c1ccc(O)c(O)c1)c1ccc(O[C@@H]2O[C@H](CO)[C@@H](O)[C@H](O)[C@H]2O)c(O)c1O	Marburg entry 3.16µM
CCOc1ccc(/C=C/C(=O)c2cccs2)cc1	none
Cc1ccc(CN2CCC(=O)N(Cc3ccccn3)CC2)c(C)c1	none
COc1cc(C(=S)N2CCOCC2)cc(OC)c1OC	none
NC(Cc1ccc(O)c(O)c1)C(=O)O (centres undefined)	Marburg entry 1.58µM
CNc1ccc2oc(C[C@@H]3OC4(CC[C@@H]3C)O[C@H]([C@@H](C)C(=O)c3ccc[nH]3)[C@H](C)C[C@H]4C)nc2c1C(=O)O (some centres undefined)	Lassa entry 2.82µM, Marburg entry 2.82µM
c1ccc2sc(C3(N4CCCCC4)CCCCC3)cc2c1	Lassa entry inconclusive, Marburg entry 11µM
COc1cccc(CCc2ccccc2OCC(CN(C)C)OC(=O)CCC(=O)O)c1 (centres undefined)	Lassa entry 22µM, Marburg entry 11µM
O=c1c(O)c(-c2ccccc2)oc2cc(O)cc(O)c12	none
COC(=O)C1(C(=O)OC)C/C=C\C/C=C\c2ccccc2[C@@H]1C[N+](=O)[O-]	none
CNC1(c2ccccc2Cl)CCCCC1=O (centres undefined)	none
COCCNc1nc(-c2ccc(N(C)C)cc2)nc2ccccc12	Marburg entry inconclusive
COc1cc(/C=C\C(=O)N2CCC=CC2=O)cc(OC)c1OC	Lassa entry inconclusive, Marburg entry 8.9µM
COc1c2c(cc3c1C(CC(O)C(C)C)N(C)CC3)OCO2 (centres undefined)	none
CN(C)c1ccc(-c2nc(NC3CCNCC3)c3ccccc3n2)cc1	Marburg entry 14µM
CC(C)(O)C1O[C@H]2CC[C@@]3(C)[C@@](O)(CC[C@H]4Cc5c([nH]c6ccccc56)[C@@]43C)C2=CC1=O (some centres undefined)	Lassa entry 31.6µM!, Marburg entry inconclusive
C=C(C)[C@]12C[C@@H](C)[C@@]34O[C@](Cc5ccccc5)(O[C@@H]1[C@@H]3C=C(COC(=O)Cc1ccc(O)c(OC)c1)C[C@]1(O)C(=O)C(C)=C[C@@H]41)O2	Lassa entry inconclusive, Marburg entry 15.8µM
CC[C@H](C)[C@@H](NC(=O)O[C@@H]1Cc2cc(Br)ccc2O[C@H]1c1cccc(OC)c1)C(=O)OC	none
CCCCC/C=C\C=C\[C@H](O)CCCCCCCC(=O)O	none
Cc1ccccc1C(OCCN(C)C)c1ccccc1 (centres undefined)	Marburg entry inconclusive
CC(=O)OC1CC2C(C)(C)C=CC(=O)[C@@]2(C)C2CC[C@@]3(C)C(c4ccoc4)OC(=O)C4OC43[C@]12C (some centres undefined)	none
CC[C@H](C(=O)[C@H](C)[C@H](O)[C@H](C)CCc1ccc(C)c(O)c1C(=O)O)[C@H]1O[C@](CC)([C@@H]2CC[C@@](O)(CC)[C@H](C)O2)C[C@H]1C	Lassa entry inconclusive, Marburg entry 2.8µM
C[C@@H]1O[C@H](O[C@@H]2CC[C@@]3(C=O)[C@H]4CC[C@@]5(C)[C@@H](C6=CC(=O)OC6)CC[C@@]5(O)[C@@H]4CC[C@]3(O)C2)C[C@H](O)[C@@H]1O	Lassa entry 3.5µM, Marburg entry 3.5µM
COc1ccc2[nH]cc(CCNc3ncncc3-c3ccc(N(C)C)cc3)c2c1	Marburg entry 16µM
